# Laboratory results taken from ChEMBL document CHEMBL1961873, “Compounds: GSK PKIS; Assays: Nanosyn kinase panel” (2012).
# Columns and labels:
# [1] = system: Tyrosine-protein kinase ABL1 (Homo sapiens), P00519 [T315I]; settings: at 1 µM
# [2] = system: Tyrosine-protein kinase ABL1 (Homo sapiens), P00519 [Y253F]; settings: at 0.1 µM
# [3] = system: Tyrosine-protein kinase ABL1 (Homo sapiens), P00519 [Y253F]; settings: at 1 µM
# [4] = biological target: Tyrosine-protein kinase ABL1 (Homo sapiens) (UniProt P00519); settings: at 0.1 µM
# [5] = biological target: Tyrosine-protein kinase ABL1 (Homo sapiens) (UniProt P00519); settings: at 1 µM
# [6] = biological target: ALK tyrosine kinase receptor (Homo sapiens) (UniProt Q9UM73); settings: at 0.1 µM
# [7] = biological target: ALK tyrosine kinase receptor (Homo sapiens) (UniProt Q9UM73); settings: at 1 µM
# [8] = biological target: Tyrosine-protein kinase ABL2 (Homo sapiens) (UniProt P42684); settings: at 0.1 µM
# [9] = biological target: Tyrosine-protein kinase ABL2 (Homo sapiens) (UniProt P42684); settings: at 1 µM
# [10] = biological target: Tyrosine-protein kinase receptor UFO (Homo sapiens) (UniProt P30530); settings: at 0.1 µM
# [11] = biological target: Tyrosine-protein kinase receptor UFO (Homo sapiens) (UniProt P30530); settings: at 1 µM
# [12] = biological target: Tyrosine-protein kinase Blk (Homo sapiens) (UniProt P51451); settings: at 0.1 µM
# [13] = biological target: Tyrosine-protein kinase Blk (Homo sapiens) (UniProt P51451); settings: at 1 µM
# [14] = biological target: T1, Cytoplasmic tyrosine-protein kinase BMX (Homo sapiens) (UniProt P51813); settings: at 0.1 µM
# T1 sequence (whole entry): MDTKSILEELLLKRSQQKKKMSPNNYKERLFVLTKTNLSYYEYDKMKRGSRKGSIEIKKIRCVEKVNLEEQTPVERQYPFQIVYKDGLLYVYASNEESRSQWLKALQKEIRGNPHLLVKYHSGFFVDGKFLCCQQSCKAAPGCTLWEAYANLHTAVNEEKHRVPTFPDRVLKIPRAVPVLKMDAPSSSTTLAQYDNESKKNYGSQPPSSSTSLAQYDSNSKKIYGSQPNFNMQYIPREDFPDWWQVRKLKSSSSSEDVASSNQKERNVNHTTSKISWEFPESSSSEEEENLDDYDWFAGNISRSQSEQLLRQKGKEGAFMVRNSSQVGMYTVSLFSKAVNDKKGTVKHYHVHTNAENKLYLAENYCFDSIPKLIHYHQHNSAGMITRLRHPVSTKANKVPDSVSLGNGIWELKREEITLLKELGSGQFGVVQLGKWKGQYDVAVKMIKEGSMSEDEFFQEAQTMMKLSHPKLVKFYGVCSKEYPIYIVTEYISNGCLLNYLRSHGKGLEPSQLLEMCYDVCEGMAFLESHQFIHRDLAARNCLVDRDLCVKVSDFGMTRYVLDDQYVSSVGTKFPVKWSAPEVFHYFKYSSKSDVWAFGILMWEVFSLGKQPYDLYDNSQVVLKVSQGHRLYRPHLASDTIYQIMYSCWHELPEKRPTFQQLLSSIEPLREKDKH
# [15] = biological target: T1, Cytoplasmic tyrosine-protein kinase BMX (Homo sapiens); settings: at 1 µM
# [16] = biological target: Protein-tyrosine kinase 6 (Homo sapiens) (UniProt Q13882); settings: at 0.1 µM
# [17] = biological target: Protein-tyrosine kinase 6 (Homo sapiens) (UniProt Q13882); settings: at 1 µM
# [18] = biological target: Tyrosine-protein kinase BTK (Homo sapiens) (UniProt Q06187); settings: at 0.1 µM
# [19] = biological target: Tyrosine-protein kinase BTK (Homo sapiens) (UniProt Q06187); settings: at 1 µM
# [20] = biological target: Tyrosine-protein kinase CSK (Homo sapiens) (UniProt P41240); settings: at 0.1 µM;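 further: value given is the averaged percent inhibition of CSK kinase activity, from the GSK PKIS kinase inhibitor set screening panel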
# Chain of Tyrosine-protein kinase receptor UFO (Homo sapiens) (P30530 whole entry): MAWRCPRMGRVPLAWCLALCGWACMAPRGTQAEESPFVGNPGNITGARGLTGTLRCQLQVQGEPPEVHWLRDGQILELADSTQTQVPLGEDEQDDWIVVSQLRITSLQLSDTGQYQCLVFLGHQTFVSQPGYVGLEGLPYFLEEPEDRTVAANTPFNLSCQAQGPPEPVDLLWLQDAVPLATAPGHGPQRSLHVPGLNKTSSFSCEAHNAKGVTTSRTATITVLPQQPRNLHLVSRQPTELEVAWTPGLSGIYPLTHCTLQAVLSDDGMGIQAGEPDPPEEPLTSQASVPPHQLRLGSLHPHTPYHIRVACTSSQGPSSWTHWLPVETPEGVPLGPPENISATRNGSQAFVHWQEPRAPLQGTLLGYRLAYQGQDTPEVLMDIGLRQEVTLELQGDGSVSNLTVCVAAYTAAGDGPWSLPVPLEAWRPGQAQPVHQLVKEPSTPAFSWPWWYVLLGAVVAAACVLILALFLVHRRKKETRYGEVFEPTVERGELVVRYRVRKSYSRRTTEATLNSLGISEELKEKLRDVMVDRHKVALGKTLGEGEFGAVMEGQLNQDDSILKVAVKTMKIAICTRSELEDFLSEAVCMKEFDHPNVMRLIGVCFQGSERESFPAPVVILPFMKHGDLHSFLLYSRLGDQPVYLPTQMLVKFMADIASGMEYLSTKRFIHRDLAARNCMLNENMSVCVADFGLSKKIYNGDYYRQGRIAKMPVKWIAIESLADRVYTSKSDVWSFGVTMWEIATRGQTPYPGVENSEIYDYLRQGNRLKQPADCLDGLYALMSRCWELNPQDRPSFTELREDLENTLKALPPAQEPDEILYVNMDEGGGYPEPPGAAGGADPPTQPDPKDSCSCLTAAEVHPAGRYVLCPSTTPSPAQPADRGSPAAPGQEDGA
# Chain of Tyrosine-protein kinase Blk (Homo sapiens) (P51451 2-505 limits assumed): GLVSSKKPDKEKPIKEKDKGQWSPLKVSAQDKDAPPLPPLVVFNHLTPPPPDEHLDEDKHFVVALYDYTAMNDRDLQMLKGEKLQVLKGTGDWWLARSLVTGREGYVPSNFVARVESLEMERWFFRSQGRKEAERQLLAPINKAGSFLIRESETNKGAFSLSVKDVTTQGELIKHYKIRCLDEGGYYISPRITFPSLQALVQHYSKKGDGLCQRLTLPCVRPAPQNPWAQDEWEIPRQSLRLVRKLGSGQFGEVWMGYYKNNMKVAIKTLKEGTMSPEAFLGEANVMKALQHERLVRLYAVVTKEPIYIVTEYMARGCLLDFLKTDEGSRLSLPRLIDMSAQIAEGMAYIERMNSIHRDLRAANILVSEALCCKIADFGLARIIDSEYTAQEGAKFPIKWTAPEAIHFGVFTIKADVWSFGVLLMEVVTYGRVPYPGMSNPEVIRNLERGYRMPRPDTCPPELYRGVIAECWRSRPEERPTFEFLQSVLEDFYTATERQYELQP
# Chain of Tyrosine-protein kinase BTK (Homo sapiens) (Q06187 whole entry): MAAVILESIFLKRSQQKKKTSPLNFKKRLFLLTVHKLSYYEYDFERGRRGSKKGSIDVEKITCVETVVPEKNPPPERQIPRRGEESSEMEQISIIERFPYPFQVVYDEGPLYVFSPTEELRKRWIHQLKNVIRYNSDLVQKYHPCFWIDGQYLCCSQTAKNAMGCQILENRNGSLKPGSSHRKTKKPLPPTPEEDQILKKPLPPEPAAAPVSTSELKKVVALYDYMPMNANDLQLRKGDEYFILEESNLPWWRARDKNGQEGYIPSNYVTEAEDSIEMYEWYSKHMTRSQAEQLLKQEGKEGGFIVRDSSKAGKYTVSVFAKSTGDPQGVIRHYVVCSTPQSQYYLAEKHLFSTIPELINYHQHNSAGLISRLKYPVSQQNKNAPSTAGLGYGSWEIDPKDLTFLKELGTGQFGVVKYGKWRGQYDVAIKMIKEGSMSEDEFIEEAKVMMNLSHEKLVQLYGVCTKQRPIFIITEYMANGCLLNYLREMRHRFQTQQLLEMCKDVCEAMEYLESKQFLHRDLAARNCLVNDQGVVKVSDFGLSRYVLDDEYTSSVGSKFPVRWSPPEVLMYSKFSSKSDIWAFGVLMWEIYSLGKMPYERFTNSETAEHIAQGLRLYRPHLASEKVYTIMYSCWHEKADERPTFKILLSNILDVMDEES
# Chain of Tyrosine-protein kinase ABL2 (Homo sapiens) (P42684 whole entry): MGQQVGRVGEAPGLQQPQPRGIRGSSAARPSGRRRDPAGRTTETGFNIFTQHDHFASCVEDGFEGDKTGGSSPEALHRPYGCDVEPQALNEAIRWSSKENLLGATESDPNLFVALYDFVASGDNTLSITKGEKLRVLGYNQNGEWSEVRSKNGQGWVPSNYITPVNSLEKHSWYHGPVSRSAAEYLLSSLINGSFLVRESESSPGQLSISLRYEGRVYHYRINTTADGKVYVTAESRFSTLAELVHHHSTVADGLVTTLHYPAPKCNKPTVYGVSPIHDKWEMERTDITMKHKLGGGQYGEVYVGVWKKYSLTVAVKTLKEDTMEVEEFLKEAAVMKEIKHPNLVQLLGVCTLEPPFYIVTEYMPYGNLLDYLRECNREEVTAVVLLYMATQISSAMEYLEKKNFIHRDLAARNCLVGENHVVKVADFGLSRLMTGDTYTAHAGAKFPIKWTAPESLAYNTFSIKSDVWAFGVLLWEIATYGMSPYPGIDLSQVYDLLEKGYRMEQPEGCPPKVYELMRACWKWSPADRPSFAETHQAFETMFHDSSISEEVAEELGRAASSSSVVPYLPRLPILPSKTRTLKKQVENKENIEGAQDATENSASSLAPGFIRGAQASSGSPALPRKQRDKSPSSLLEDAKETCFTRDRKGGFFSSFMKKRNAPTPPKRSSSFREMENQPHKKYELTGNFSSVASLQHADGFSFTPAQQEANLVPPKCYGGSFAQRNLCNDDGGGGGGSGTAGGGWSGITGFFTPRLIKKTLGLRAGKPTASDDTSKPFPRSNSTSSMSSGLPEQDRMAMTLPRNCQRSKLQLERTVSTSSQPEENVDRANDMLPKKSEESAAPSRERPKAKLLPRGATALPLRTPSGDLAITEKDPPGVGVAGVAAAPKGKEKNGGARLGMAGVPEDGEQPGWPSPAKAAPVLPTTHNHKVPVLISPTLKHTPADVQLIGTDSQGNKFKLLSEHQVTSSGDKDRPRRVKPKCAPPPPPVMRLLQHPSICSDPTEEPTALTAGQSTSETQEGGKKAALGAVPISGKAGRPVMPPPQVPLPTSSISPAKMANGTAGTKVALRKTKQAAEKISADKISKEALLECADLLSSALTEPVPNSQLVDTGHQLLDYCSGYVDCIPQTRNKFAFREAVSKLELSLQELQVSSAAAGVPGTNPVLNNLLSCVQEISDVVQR
# Chain of ALK tyrosine kinase receptor (Homo sapiens) (Q9UM73 19-1620 limits assumed): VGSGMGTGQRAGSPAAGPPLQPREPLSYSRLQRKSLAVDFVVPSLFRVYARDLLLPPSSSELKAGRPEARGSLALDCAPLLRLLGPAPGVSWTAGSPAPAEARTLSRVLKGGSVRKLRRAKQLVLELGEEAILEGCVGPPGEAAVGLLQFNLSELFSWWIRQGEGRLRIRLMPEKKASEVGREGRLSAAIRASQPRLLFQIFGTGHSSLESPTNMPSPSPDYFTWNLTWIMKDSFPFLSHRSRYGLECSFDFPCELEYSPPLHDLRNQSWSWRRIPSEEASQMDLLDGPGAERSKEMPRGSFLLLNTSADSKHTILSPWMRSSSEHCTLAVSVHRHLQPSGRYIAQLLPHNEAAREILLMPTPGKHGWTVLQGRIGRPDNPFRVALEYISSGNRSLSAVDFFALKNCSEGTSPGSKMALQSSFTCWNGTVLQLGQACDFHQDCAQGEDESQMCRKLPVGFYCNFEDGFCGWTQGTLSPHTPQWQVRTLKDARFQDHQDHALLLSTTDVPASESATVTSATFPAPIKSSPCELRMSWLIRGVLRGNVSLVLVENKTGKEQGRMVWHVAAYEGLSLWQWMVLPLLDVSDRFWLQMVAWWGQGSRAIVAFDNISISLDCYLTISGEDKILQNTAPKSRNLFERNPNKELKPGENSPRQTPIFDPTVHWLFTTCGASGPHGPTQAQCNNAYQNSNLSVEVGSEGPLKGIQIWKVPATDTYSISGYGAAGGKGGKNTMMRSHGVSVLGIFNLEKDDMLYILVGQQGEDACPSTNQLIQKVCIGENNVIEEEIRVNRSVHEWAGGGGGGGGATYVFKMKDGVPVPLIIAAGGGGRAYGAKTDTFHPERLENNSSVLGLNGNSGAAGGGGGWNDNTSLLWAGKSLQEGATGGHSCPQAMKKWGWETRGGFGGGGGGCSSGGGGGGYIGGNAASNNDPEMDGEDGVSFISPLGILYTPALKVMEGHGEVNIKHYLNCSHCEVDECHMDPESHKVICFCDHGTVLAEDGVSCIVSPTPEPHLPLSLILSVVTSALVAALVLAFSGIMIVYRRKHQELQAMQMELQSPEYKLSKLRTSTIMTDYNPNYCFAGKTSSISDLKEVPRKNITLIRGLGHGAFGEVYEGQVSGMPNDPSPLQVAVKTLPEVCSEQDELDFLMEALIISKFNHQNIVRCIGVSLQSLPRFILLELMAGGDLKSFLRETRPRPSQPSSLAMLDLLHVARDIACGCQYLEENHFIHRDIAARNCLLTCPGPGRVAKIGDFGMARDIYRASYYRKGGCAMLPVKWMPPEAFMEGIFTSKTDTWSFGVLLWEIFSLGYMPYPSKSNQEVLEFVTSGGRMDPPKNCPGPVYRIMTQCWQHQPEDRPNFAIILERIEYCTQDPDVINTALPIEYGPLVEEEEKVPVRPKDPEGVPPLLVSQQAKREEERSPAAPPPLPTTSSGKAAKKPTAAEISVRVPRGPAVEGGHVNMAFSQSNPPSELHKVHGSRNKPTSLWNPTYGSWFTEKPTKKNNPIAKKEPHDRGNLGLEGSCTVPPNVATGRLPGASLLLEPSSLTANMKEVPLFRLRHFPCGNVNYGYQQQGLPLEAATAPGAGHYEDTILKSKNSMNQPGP
SMILES,inhibition [1],inhibition [2],inhibition [3],inhibition [4],inhibition [5],inhibition [6],inhibition [7],inhibition [8],inhibition [9],inhibition [10],inhibition [11],inhibition [12],inhibition [13],inhibition [14],inhibition [15],inhibition [16],inhibition [17],inhibition [18],inhibition [19],inhibition [20]
O=C(Nc1n[nH]c2nc(-c3ccco3)ccc12)C1CC1,12.8%,4.47%,7.45%,3.94%,14%,1.35%,2.65%,4.39%,6.13%,2.04%,5.23%,0.69%,5.1%,-0.85%,1.83%,2.56%,1.59%,0.36%,0.7%,0.84%
COc1cc(N2CCN(C(C)C)CC2)ccc1Nc1nc(Nc2ccc(F)cc2C(=O)NC[C@@H](O)CO)c2cc[nH]c2n1,6.94%,4.03%,6.49%,-1.73%,0.53%,82.6%,69.5%,-1.39%,1.38%,-4.74%,7.75%,-1.34%,0.03%,3.82%,4.34%,4.82%,7.68%,-2.66%,-4.6%,5.74%
CS(=O)(=O)CCNCc1ccc(-c2ccc3ncnc(Nc4ccc(OCc5ccccc5)c(Br)c4)c3c2)o1,1.57%,4.14%,4.05%,3.09%,2.83%,-0.91%,1.84%,0.83%,4.36%,-6.75%,-7.91%,-0.29%,3.05%,3.44%,0.49%,4.61%,11.8%,-3.57%,-0.34%,0.44%
COc1cc2ncn(-c3cc(OCc4cccs4)c(C(N)=O)s3)c2cc1OC,59.6%,9.05%,41.8%,3.87%,42%,-3.76%,6.72%,0.54%,18.4%,3.68%,1.31%,0.4%,18.6%,-4.41%,3.5%,2.12%,7.01%,-2.66%,-0.98%,4.25%
Fc1ccc(-c2ncn(CCCN3CCOCC3)c2-c2ccncc2)cc1,-0.98%,-0.87%,0.03%,1.14%,0.89%,1.45%,-0.45%,1.71%,5.07%,-0.1%,1.84%,-0.04%,1.04%,1.9%,-0.36%,-4.64%,-0.48%,-0.91%,2.71%,-2.06%
O=C(Nc1n[nH]c2cc(-c3cc(F)ccc3F)ccc12)C1CC1,74%,13.8%,49.6%,8.06%,51.4%,2.02%,4.05%,3.87%,19%,-7.5%,-2.71%,1.38%,4.54%,1.69%,3.35%,1.78%,2.23%,-1.19%,-2.01%,3.87%
COc1cc(Nc2ncc3c(C)nc(-c4cccc(C(F)(F)F)c4)n3n2)cc(OC)c1OC,13.1%,3.77%,16.2%,2.35%,14.6%,2.22%,6.97%,3.85%,13.1%,-3.79%,-0.36%,3.39%,25.1%,-0.78%,11.9%,3.48%,5.36%,2.11%,4.31%,4.48%
NS(=O)(=O)c1ccc(Nc2cc(-c3ccc(O)c(F)c3)n[nH]2)cc1,22.8%,2.85%,35.6%,0.38%,34.8%,-2.35%,8.38%,0.56%,16.9%,1.86%,1.05%,-1.01%,12.1%,-5.24%,-1.41%,-4.55%,-9.05%,-1.3%,-0.82%,-8.87%
COc1ccc2ncn(-c3cc(O[C@H](C)c4ccccc4Cl)c(C(N)=O)s3)c2c1,3.67%,2.13%,4.15%,-0.74%,0.5%,-1.6%,0.59%,-1.99%,-0.05%,-9.61%,-8.67%,-1.08%,-2.12%,3.14%,4.61%,-0.06%,4.71%,-4.3%,-3.34%,4.64%
Cc1ccc(C(=O)NC2CCC2)cc1-c1ccc(C(=O)NCC2CC2)cc1,-1.77%,2.23%,0.38%,3.73%,5.96%,2.79%,3.48%,3.15%,0.48%,-4.44%,-1.14%,2.1%,1.49%,8.25%,2.61%,1.28%,1.95%,0.87%,0.88%,-0.66%
CCc1nccc2c1nc(-c1nonc1N)n2CC,-0.14%,2.18%,2.26%,1.88%,7.3%,0.99%,0.3%,2.12%,9.26%,-0.45%,2.17%,0.44%,1.64%,-1.94%,2.51%,-3.14%,-0.37%,-0.56%,0.41%,1.3%
NS(=O)(=O)c1ccc(N/N=C2\C(=O)Nc3ccc(-c4cnco4)cc32)cc1,19.9%,3.03%,13.4%,-0.39%,9.41%,-3.07%,-0.11%,-0.55%,9.88%,-3.81%,-1.27%,-1.23%,10.4%,0.98%,5.77%,3.53%,4.99%,-4.28%,-2.57%,2.16%
NCc1ccc(-n2c(-c3nonc3N)nc3cnccc32)cc1,0.9%,4.15%,2.66%,4.78%,3.54%,6.31%,17.3%,4.87%,6.75%,-7.21%,-1.85%,3.21%,4.2%,5.93%,4.77%,5.04%,5.62%,-0.77%,0.66%,3.09%
C[C@@H](Oc1cc(-n2cnc3ccc(OC4CCN(C)CC4)cc32)sc1C(N)=O)c1ccccc1Cl,7.51%,3.29%,13.1%,0.35%,7.3%,-0.85%,5.48%,-1.57%,2.18%,-8.27%,-3.62%,-0.86%,-0.94%,4%,6.6%,2.72%,3.15%,-4.65%,-3.35%,2.4%
O=C1Nc2ccccc2/C1=C/Nc1ccc(-n2cncn2)cc1,17.2%,3.13%,13.1%,1.87%,13.5%,1.97%,11.8%,3.58%,7.69%,-6.88%,-3.55%,3.13%,19.7%,6.8%,4.54%,3.56%,6%,0.25%,-0.4%,3.03%
